MEX-5 binding = C. elegans MEX-5 TCR-2 RNA binding activity; Q9XUB2; MEX-5/FITC-TCR2 RNA binding, fluorescence polarization; stronger effect = lower value; activity score (negative = inhibition of binding), % at 10 µM; 300,000 tested, 0.38% active;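 active = inhibition past about -25% in most replicates, and total fluorescence under double the plate's negative control median, limit read from the data; inconclusive = replicates evenly split on the limit, or fluorescence at least double controls; inactive = too little inhibition in most replicates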
Target sequence (Q9XUB2 whole entry, looked up): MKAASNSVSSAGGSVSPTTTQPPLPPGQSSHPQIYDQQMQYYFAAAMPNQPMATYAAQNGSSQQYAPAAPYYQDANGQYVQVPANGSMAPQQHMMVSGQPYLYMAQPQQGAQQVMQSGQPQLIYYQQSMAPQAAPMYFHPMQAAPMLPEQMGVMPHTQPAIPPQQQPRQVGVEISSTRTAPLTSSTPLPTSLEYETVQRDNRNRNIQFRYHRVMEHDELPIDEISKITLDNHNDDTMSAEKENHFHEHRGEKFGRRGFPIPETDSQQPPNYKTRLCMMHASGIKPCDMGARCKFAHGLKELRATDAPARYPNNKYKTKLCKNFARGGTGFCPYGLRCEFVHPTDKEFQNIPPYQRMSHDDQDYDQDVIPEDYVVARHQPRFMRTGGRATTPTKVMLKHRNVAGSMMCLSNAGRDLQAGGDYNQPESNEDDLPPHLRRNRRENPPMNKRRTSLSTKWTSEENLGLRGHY
EBV gp42 block = blocks Epstein-Barr virus glycoprotein 42 binding; Q1HVG2; Fluorescence polarization binding assay, mP read-out; inhibition, % (tested at 21.74 µM); 220,000 tested, 0.42% active; AID 1085; in the data active = inhibition above about 50%
BCLXL inh = Bcl-xL (human) inhibition | Q07817 | inhibition, % at 10.9 µM | 320,000 tested, 0.7% active | GST-Bcl-xL / FITC-Bim BH3 peptide fluorescence polarization;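 active = inhibition above the mean of all tested compounds plus 3 SD, cutoff set per campaign, cut at about 30% in these data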;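 also: inhibitors lower millipolarization by displacing the labeled peptide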
MCL1 BIM primary = MCL1-BIM-BH3 interaction inhibition (human). Q07820. inhibition, % at 10.9 µM. 320,000 tested, 0.68% active. AID 2057. GST-MCL1 / FITC-Bim-BH3 fluorescence polarization;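 active = inhibition above the mean inhibition of all tested compounds plus 3 SD, set per campaign, cut at about 40% in these data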;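 also: higher means more loss of mP so more displacement of Bim peptide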
GLD-1 TGE inh = GLD-1-TGE RNA interaction inhibition (C. elegans); Q17339; purified GLD-1 + fluorescein TGE RNA, fluorescence polarization; inhibition, % at 5.96 µM; 320,000 tested, 0.44% active; AID 2280;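 active = percent inhibition above a per-plate cutoff, the plate mean of test compounds plus 3 SD, cut at about 30% in these data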
Hits are given with their value. Only some compounds are listed: those with a hit (about 1.3% of all), similar ones and a draw of the others.

Screening COC(=O)c1c(NC(=O)CN2C(=O)C(=O)N(CC(C)C)C2=O)sc(C)c1C returned MEX-5 binding inactive, BCLXL inh inactive, MCL1 BIM primary inactive and GLD-1 TGE inh inactive.
CCOc1nc(C)cc(C)c1S(=O)(=O)c1cccc(Cl)c1 was read as MEX-5 binding inactive, BCLXL inh inactive, MCL1 BIM primary inactive and GLD-1 TGE inh inactive.
Screening CC1=NN(C(N)=S)C(=O)C1N=Nc1cccc(C(=O)O)c1 (stereo unspecified) returned MEX-5 binding -30.
`CCCN1CCCc2cc(CN)ccc21` gave MEX-5 binding -59.7, EBV gp42 block 79.0, BCLXL inh 107.7, MCL1 BIM primary 127.0 and GLD-1 TGE inh 45.5.
`Cc1cccnc1NC(=O)CN1C(=O)NC(C)(c2ccc3ccccc3c2)C1=O` (stereo unspecified) gave MEX-5 binding inactive, BCLXL inh inactive, MCL1 BIM primary inactive and GLD-1 TGE inh inactive.
`CCN(CC)c1ccc2c(C)c(Cl)c(=O)oc2c1` gave MEX-5 binding inactive, EBV gp42 block inactive, BCLXL inh inactive, MCL1 BIM primary inactive and GLD-1 TGE inh inactive.
`CC1(C)CC(=O)C2=C(C1)N1C(=C(C#N)C2c2ccc(Cl)cc2)N=C(N)c2ccccc21` (stereo unspecified) gave MEX-5 binding inactive, EBV gp42 block inactive, BCLXL inh inactive, MCL1 BIM primary inactive and GLD-1 TGE inh 60.5.
COC(=O)c1ccc(C)c(NC(=O)CCSc2ccc(Cl)cc2)c1 was read as MEX-5 binding inactive, EBV gp42 block 99, BCLXL inh inactive, MCL1 BIM primary inactive and GLD-1 TGE inh inactive.
`O=C(c1cccc(N2C(=O)C3CC=CCC3C2=O)c1)N1CCCc2ccccc21` (stereo unspecified) gave MEX-5 binding inactive, EBV gp42 block inactive, BCLXL inh inactive, MCL1 BIM primary inactive and GLD-1 TGE inh inactive.
`Cc1ccn(C(=O)c2ccc(NC(=O)C3CCCCC3)cc2)n1` gave MEX-5 binding inactive, EBV gp42 block 181, BCLXL inh inactive, MCL1 BIM primary inactive and GLD-1 TGE inh inactive.
COc1ccc(CCNC(=O)[C@@H](NC(=O)N2CC(=O)Nc3ccccc32)C(C)C)cc1OC was read as MEX-5 binding inactive, BCLXL inh inactive, MCL1 BIM primary inactive and GLD-1 TGE inh inactive.
COC/C=C/C1=CC2=CC(=O)C(C)(OC(=O)c3ccco3)C(=O)C2=CO1 (stereo unspecified) was read as EBV gp42 block inactive, BCLXL inh inactive, MCL1 BIM primary 60.0 and GLD-1 TGE inh 30.9.
CCCCn1nc(-c2ccccc2)c2nc3ccccc3nc21 was read as MEX-5 binding inconclusive, EBV gp42 block 154, BCLXL inh inactive, MCL1 BIM primary inactive and GLD-1 TGE inh inactive.
`CCOc1ccc(N(C)S(=O)(=O)c2c[nH]c(C(=O)OC)c2)cc1` gave MEX-5 binding inactive, BCLXL inh inactive, MCL1 BIM primary inactive and GLD-1 TGE inh inactive.
`CSC(=NC#N)N1CCN(c2ccc(Cl)cc2)CC1` gave MEX-5 binding inactive, EBV gp42 block inactive, BCLXL inh inactive, MCL1 BIM primary inactive and GLD-1 TGE inh inactive.
`Cc1cc(C)c(S(C)(=O)=O)c(=O)[nH]1` gave MEX-5 binding inactive, EBV gp42 block inactive, BCLXL inh inactive, MCL1 BIM primary inactive and GLD-1 TGE inh inactive.
For Cc1cc(C)n(Cc2ccc(C(=O)N/N=C/c3ccc(-c4ccc([N+](=O)[O-])cc4)o3)o2)n1 the results were MEX-5 binding inactive, BCLXL inh 50, MCL1 BIM primary 43 and GLD-1 TGE inh inactive.
Screening O=C(O)COn1c(-c2ccccc2)nc2ccc([N+](=O)[O-])cc21 returned MEX-5 binding inactive, EBV gp42 block 73, BCLXL inh inactive, MCL1 BIM primary inactive and GLD-1 TGE inh inactive.
Screening O=C(Nc1ccc(-c2csc(-c3ccccc3)n2)cc1)c1ccccc1Cl returned MEX-5 binding inactive, EBV gp42 block inactive, BCLXL inh inactive, MCL1 BIM primary inactive and GLD-1 TGE inh inactive.
For Clc1cccc(C2Nc3cccc4cccc(c34)N2)c1Cl the results were MEX-5 binding inactive, BCLXL inh inactive, MCL1 BIM primary inactive and GLD-1 TGE inh inactive.
Cc1cc(/C=C2\SC(=S)N(Cc3ccco3)C2=O)c(C)n1-c1ccccc1 was read as MEX-5 binding inactive, EBV gp42 block 55, BCLXL inh inactive, MCL1 BIM primary inactive and GLD-1 TGE inh 32.
`NNc1nc2sc3c(c2c(=O)n1C1CCCCC1)CCN(Cc1ccccc1)C3` gave MEX-5 binding inactive, EBV gp42 block inactive, BCLXL inh inactive, MCL1 BIM primary inactive and GLD-1 TGE inh inactive.
For O=c1c2c(ncn2C2CCCC2)n(Cc2ccccc2)c(=O)n1CCOc1ccccc1 the results were MEX-5 binding inactive, EBV gp42 block inactive, BCLXL inh inactive, MCL1 BIM primary inactive and GLD-1 TGE inh inactive.
`CC1=C(C#N)c2nc(N)c(C#N)c(C)c2/C1=C\c1ccc(C)cc1` gave MEX-5 binding inactive, EBV gp42 block inactive, BCLXL inh inactive, MCL1 BIM primary inactive and GLD-1 TGE inh inactive.
Screening CCOc1ccc(/C=C/C2=Cc3c(sc(NC(=O)CSc4n[nH]c(N)n4)c3C#N)C(C)(C)C2)cc1 returned MEX-5 binding inactive, EBV gp42 block inactive, BCLXL inh inactive, MCL1 BIM primary inactive and GLD-1 TGE inh 31.
For Nc1cccnc1Oc1ccccc1F the results were MEX-5 binding inactive, EBV gp42 block inactive, BCLXL inh inactive, MCL1 BIM primary inactive and GLD-1 TGE inh inactive.
For Cc1ccc(CNC(=O)/C(C#N)=C\c2ccc(N(C)C)cc2)cc1 the results were MEX-5 binding -60.4, EBV gp42 block inactive, BCLXL inh inactive, MCL1 BIM primary inactive and GLD-1 TGE inh inactive.
Cc1ccc(-c2nc(C=Nc3ccccc3)c(O)o2)cc1 was read as MEX-5 binding inactive, EBV gp42 block inactive, BCLXL inh inactive, MCL1 BIM primary inactive and GLD-1 TGE inh inactive.
For CCn1c2ccccc2c2cc(NC(=O)c3coc(=O)c(Br)c3)ccc21 the results were MEX-5 binding inconclusive, EBV gp42 block 97, BCLXL inh inactive, MCL1 BIM primary inactive and GLD-1 TGE inh inactive.
For COc1cc2c(cc1OC)C(c1ccc(-c3ccc(Cl)cc3Cl)o1)=NCC2 the results were MEX-5 binding -35.8, EBV gp42 block inactive, BCLXL inh inactive, MCL1 BIM primary inactive and GLD-1 TGE inh inactive.
`COc1ccc(NC(=O)CN2CCN(c3c(C)cccc3C)CC2)cc1` gave MEX-5 binding inactive, BCLXL inh inactive, MCL1 BIM primary inactive and GLD-1 TGE inh inactive.
For Cc1nnc(NC(=O)CSc2cn(CCNC(=O)c3ccccc3)c3ccccc23)s1 the results were MEX-5 binding inactive, EBV gp42 block 54, BCLXL inh inactive, MCL1 BIM primary inactive and GLD-1 TGE inh inactive.
For COc1ccc(/C=C2\SC(=S)N(CCC(=O)NC3CCCC3)C2=O)cc1OC the results were MEX-5 binding -27, BCLXL inh inactive, MCL1 BIM primary inactive and GLD-1 TGE inh inactive.
N#Cc1cc(O)c(-n2nnc3ccccc32)cc1C#N was read as MEX-5 binding inactive, EBV gp42 block inactive, BCLXL inh inactive, MCL1 BIM primary inactive and GLD-1 TGE inh inactive.
`CCCCC1=NN(C(=O)c2ccco2)C(O)(C(F)(F)F)C1` (stereo unspecified) gave MEX-5 binding inactive, EBV gp42 block inactive, BCLXL inh inactive, MCL1 BIM primary inactive and GLD-1 TGE inh inactive.

Screening data as filed in PubChem BioAssay.
